# Measured values from publication PMC4336329 (PLoS ONE, 2015).
# Among all 310,000 compounds or so, about 14,000 (4.5%) showed an effect of 50% or more. The effect is printed as a negative number. For the sample, strong results were picked, then their nearest neighbours and some compounds at random.
# Target: human ether-à-go-go-related gene (hERG) potassium channel (human, UniProt Q12809)
# Assay: primary screen, population patch clamp on CHO cells stably expressing hERG; higher = less effect of the substance
# 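Also: peak tail current of the secondary pulse compared with the same well before compound.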
# human ether-à-go-go-related gene (hERG) potassium channel, sequence (Q12809 whole entry, looked up): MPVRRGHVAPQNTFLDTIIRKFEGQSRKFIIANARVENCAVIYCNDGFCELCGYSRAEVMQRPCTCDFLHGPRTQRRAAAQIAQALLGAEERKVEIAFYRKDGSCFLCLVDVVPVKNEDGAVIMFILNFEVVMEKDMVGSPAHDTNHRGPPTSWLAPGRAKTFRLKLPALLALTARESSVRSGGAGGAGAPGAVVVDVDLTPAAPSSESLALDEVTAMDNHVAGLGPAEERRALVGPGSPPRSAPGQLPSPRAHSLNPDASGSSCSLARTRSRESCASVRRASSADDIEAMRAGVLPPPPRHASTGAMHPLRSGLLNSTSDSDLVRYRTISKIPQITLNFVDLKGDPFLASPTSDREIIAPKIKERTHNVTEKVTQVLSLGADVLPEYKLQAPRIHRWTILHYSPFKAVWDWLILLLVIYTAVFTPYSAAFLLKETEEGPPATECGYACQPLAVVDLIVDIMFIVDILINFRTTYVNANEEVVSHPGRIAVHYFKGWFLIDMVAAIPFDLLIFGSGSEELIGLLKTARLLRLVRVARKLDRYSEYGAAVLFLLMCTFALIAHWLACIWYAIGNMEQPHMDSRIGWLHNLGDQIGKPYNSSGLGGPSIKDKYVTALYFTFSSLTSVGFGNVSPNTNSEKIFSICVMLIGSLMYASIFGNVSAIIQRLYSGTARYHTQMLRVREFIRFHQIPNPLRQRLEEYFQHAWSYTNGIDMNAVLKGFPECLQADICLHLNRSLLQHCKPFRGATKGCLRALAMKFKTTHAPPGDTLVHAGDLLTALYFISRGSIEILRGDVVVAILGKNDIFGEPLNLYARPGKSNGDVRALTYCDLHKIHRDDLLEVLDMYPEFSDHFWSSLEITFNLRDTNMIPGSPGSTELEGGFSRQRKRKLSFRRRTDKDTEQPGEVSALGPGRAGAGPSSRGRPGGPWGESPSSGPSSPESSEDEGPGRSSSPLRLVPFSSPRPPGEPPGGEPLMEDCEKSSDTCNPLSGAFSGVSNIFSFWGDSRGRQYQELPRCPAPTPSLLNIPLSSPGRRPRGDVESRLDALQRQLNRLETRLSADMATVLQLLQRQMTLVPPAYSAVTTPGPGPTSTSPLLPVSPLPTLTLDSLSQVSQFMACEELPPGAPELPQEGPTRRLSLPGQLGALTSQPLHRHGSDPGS
row,SMILES,"hERG current change (%, negative = inhibition) at 10uM"
1,CCOC(=O)c1cc(-c2ccc(N3CCOCC3)cc2)nn1-c1ccccc1,-48.9%
2,CCOc1ccc(-c2cc(C)[n+](CCN(CC)CC)c(-c3ccc(OCC)cc3)c2)cc1.[O-][Cl+3]([O-])([O-])[O-],-79.3%
3,CCC(O)(CC)C(=O)N/N=C/c1cc(Br)cc(Br)c1O,-1.02%
4,Nc1nc(N2CCOCC2)nc2ccccc12,-19.7%
5,Cl.OCCCN1CCN(CCCOc2ccccc2-c2ccccc2)CC1,-69.6%
6,O=C(c1ccc(Br)o1)N1CCN(CCOc2ccccc2)CC1,-54.1%
7,CCN(CC)c1ccc(CNc2nc3ccccc3n2C)cc1,-49.7%
8,CSCCC(NC(=O)COc1ccccc1)C(=O)N1CC(C)CC(C)C1 (stereo not drawn),-41.4%
9,O=P(CCCCCCCCCP(=O)(c1ccccc1)c1ccccc1)(c1ccccc1)c1ccccc1,-56.1%
10,O=C1CN(C(=O)CN2CCCC2)C(c2ccccc2)c2cc(Br)ccc2N1 (stereo not drawn),-46.6%
11,CCN(CC)CCn1c2c(c(SCC(=O)Nc3cc(C)on3)nc1=O)CCCC2,-25%
12,Cc1ccc2nc(SC(C(=O)Nc3ccc(F)cc3)c3ccccc3)[nH]c2c1 (stereo not drawn),-1.38%
13,O=C(NCCN1C(=O)S/C(=C\c2cccnc2)C1=O)c1cc(S(=O)(=O)N2CCOCC2)ccc1F,-59%
14,O=C(c1ccc(Br)o1)N1CCC(Cc2ccccc2)CC1,-10.5%
15,C=CCN1C(=O)CSc2ccc(C(=O)NCc3ccc(F)cc3)cc21,-21.3%
16,CC(C)[C@H](NC(=O)[C@@H]1Cc2ccccc2CN1)C(=O)Nc1ccc2c(c1)OCCO2,-30.2%
17,CC(NC(=O)CN1c2cccc3cccc(c23)S1(=O)=O)c1ccc(S(N)(=O)=O)cc1 (stereo not drawn),-25.1%
18,Cc1cccn2c(=O)c3cc(C#N)c(=NC(=O)c4cccnc4)n(CC4CCCO4)c3nc12 (stereo not drawn),-51.1%
19,Cc1ccc(-c2nc(-c3ccccn3)sc2CC(=O)O)cc1,2.76%
20,O=C(COc1ccccc1)NCC(c1ccco1)N1CCN(c2ccccc2)CC1 (stereo not drawn),-26.6%
21,CN(c1ccc(C(=O)N2CCOCC2)cc1)S(=O)(=O)c1cccs1,29%
22,COc1ccc(C(CCN2CCOCC2)c2c(O)cc(OC)cc2OC)cc1 (stereo not drawn),-47.1%

row,SMILES,"hERG current change (%, negative = inhibition) at 10uM"
1,CCOc1ccc(CNc2ccc(S(N)(=O)=O)cc2)cc1,-6.78%
2,COc1ccc(S(=O)(=O)N2CCN(CCC(=O)Nc3ccc(F)cc3)CC2)cc1,-18.9%
3,COc1ccc(-c2cc3ccccc3n2CC(O)CNCCO)cc1.O=C(O)C(=O)O (stereo not drawn),3.61%
4,CCOc1ccc(NC(=O)CCNC(=O)c2ccco2)cc1,6.08%
5,O=C(O)c1cc(=O)n(Cc2ccccc2)c(=O)[nH]1,15%
6,CCOc1ccc(CNC(=O)C2CCN(c3nn4c(=O)cc(C)nc4s3)CC2)cc1,-45.8%
7,CC(C)(C)c1cc(NC(=O)c2ccc(OC3CCCC3)cc2)no1,14.2%
8,CN(Cc1nc(-c2cccc(Cl)c2)no1)C1CCOCC1,-22.7%
9,CCCCSCCCNC(=O)CCCN1C(=O)c2ccccc2Sc2ncccc21,-27.6%
10,CCN1CCCC1CN(Cc1cc2ccc(C)cc2[nH]c1=O)C(=S)Nc1cccc(OC)c1 (stereo not drawn),-70.7%
11,CCN1CCN(CC(O)COC(c2ccccc2)c2ccccc2C)CC1.O=C(O)C(=O)O (stereo not drawn),-10.6%
12,CC(=O)NS(=O)(=O)c1ccc(NC(=O)/C=C/c2cn(-c3ccccc3)nc2-c2ccccc2)cc1,34%
13,Cc1ccc(SCc2ccc(C(=O)N3CCCCC3)cc2)cc1,1.58%
14,COc1cccc(-c2ccc3nnc(SCC(=O)N4CCCC4)n3n2)c1,-17.1%
15,COc1ccc(CN(C)C(=O)COC(=O)c2ccc3c(c2)OCO3)cc1OC,-3.84%
16,O=C(CN1C(=O)c2ccccc2C1=O)NCC(=O)OCC(=O)c1ccc(Cl)cc1,16.2%
17,Cc1nnc(NC(=O)C2CCCO2)s1 (stereo not drawn),3.17%
18,O=C(Nc1cccc(-c2cccc(F)c2)c1)C1CCN(C2CCOCC2)CC1,-75%
19,O=C1NC(c2ccccc2)=NC1(NS(=O)(=O)c1ccccc1)C(F)(F)F (stereo not drawn),-3.5%
20,O=C1CNC(=O)N1,13.6%
21,C=CCn1c(SCC(=O)NCCc2ccccc2)nc2c([nH]c3ccccc32)c1=O,-3.29%
22,COC(=O)CSc1nnc(-c2cccnc2)n1-c1cc(OC)cc(OC)c1,-19.3%

row,SMILES,"hERG current change (%, negative = inhibition) at 10uM"
1,COc1cc(OC)cc(-c2cc3nc(C)c(CCC(=O)NCc4ccccc4)c(C)n3n2)c1,-33.8%
2,O=C(Nc1cccc(C(F)(F)F)c1)c1cncs1,20%
3,CCN1CCN(c2ccc(S(=O)(=O)N3CCOCC3)cc2NC(=O)/C=C/c2ccc(OC)cc2OC)CC1,-17.2%
4,Cc1ccc(C(=O)NNC(=O)c2ccncc2)cc1S(=O)(=O)N1CCOCC1,0.578%
5,CCOc1cc(CN2CCN(C(=O)c3ccco3)CC2)ccc1OC,-28.7%
6,CC(Sc1nnc(-c2cccs2)n1Cc1ccccc1)C(=O)NCc1ccc2c(c1)OCO2 (stereo not drawn),-55.9%
7,CC(=O)Nc1ccc(S(=O)(=O)NCCC(=O)OCc2ccccc2F)cc1,-8.68%
8,COC(=O)C(NC(=O)c1ccccc1Cl)(Nc1ncc(S(=O)(=O)c2ccc([N+](=O)[O-])cc2)s1)C(F)(F)F (stereo not drawn),-32.8%
9,O=C(Nc1ncn[nH]1)c1cc(S(=O)(=O)Nc2cccc(C(F)(F)F)c2)ccc1Cl,17.8%
10,CC(CCN1C(Nc2ccccc2)=NC[C@@H]1C)c1ccccc1 (stereo partly drawn),-52.4%
11,COC(C(=O)Nc1ccc(S(=O)(=O)Nc2ccc(F)cc2)cc1)c1ccccc1 (stereo not drawn),0.504%
12,c1ccc(OCc2noc(CN3CC[C@@H]4CCCC[C@H]4C3)n2)cc1,0.704%
13,O=[N+]([O-])c1ccc(S(=O)(=O)Nc2ccc(-c3ccc(N4CCCC4)nn3)cc2)cc1,-8.67%
14,CC(=O)Nc1nc(CC(C)C)cc(-c2ccccc2)c1C#N,4.98%
15,CCCCOC(=O)c1cc(=O)[nH]c2ccc(C)cc12,5.6%
16,COc1ccc(S(=O)(=O)NCC2CCCN(Cc3cccnc3)C2)cc1 (stereo not drawn),-47.7%
17,CC(C)c1ccc(N(CCc2ccccn2)C(=O)C(C)(C)C)cc1,-5.99%
18,O=C(CC(SCCO)c1ccc([N+](=O)[O-])cc1)c1ccco1 (stereo not drawn),-35.7%
19,COc1ccc(C(=O)C2CCCN(CCO)C2)c(C)c1 (stereo not drawn),4.23%
20,O=c1cc(-c2cc3ccccc3o2)c2cc(O)ccc2o1,13.3%
21,COc1ccc(C(=O)NC2CC2)cc1OC1CCN(C/C=C/c2ccccc2)CC1,-79.9%
22,Cc1cccc(NC(=O)CCc2c(C)nn(-c3ccc(N4CCOCC4)nn3)c2C)c1,3.98%

row,SMILES,"hERG current change (%, negative = inhibition) at 10uM"
1,Cc1cc(NC(=O)CSc2ccc3nnc(CCNS(=O)(=O)c4ccccc4)n3n2)no1,15.6%
2,COc1ccccc1NC(=O)c1oc2ccc(C)cc2c1C,14.1%
3,Cc1ccc(C)c(N2CCN(S(=O)(=O)c3csc(C(N)=O)c3)CC2)c1,-8.27%
4,CCOC(=O)Cc1[nH]nc2c1C(c1cccc(OC)c1OC)C(C#N)=C(N)O2 (stereo not drawn),-0.21%
5,CSCc1ccc(C(=O)NC2CC(C)(C)Cc3c2cnn3-c2ccc(F)cc2)o1 (stereo not drawn),-56.5%
6,CCN(CC(=O)NCc1ccc(F)cc1)C(=O)CN1CCN(c2ccccc2OC)CC1,-61.4%
7,CC(=O)N(CCN(C)C)c1nc2cc3c(cc2s1)OCCO3.Cl,10.6%
8,CCOc1ccc(NC(=S)N(CCCN2CCCC2)Cc2cccn2Cc2ccc(Cl)cc2)cc1,-58.4%
9,Cc1ccsc1/C=N/NC(=O)c1ccc2nc[nH]c2c1,-2.67%
10,CCOC(=O)N1CCN(C(=O)COC(=O)CSc2cc(C)c(Br)cc2C)CC1,-38.5%
11,CCOc1ccc(N2C(=O)CN=C2Nc2ccccc2F)cc1,5.08%
12,O=C(O)C1(NS(=O)(=O)c2ccc(F)c(Cl)c2)CCCCC1,7.65%
13,COc1cc(C(=O)OCC(=O)N2CCC(Cc3ccccc3)CC2)cc(OC)c1OC,-16.9%
14,CN(C)CCNc1oc(/C=C/c2ccccc2)nc1C#N,-29.2%
15,CCOC(=O)c1oc2ccccc2c1NC(=O)c1ccccc1OC,16.6%
16,CCCCCCSc1ncc(C#N)c(N)n1,-4.45%
17,S=C(NCc1ccccn1)Nc1ccccc1,16.3%
18,CC1CCCN(C(=O)CCS(=O)(=O)c2ccc3c(c2)n(C)c(=O)c(=O)n3C)C1 (stereo not drawn),1.25%
19,CC(=O)Nc1ccc(OCC(O)CN2CCN(c3ccc(F)cc3)CC2)cc1 (stereo not drawn),-23.4%
20,COc1ccc(CCN2C(=O)C(C)=C(C)C2=O)cc1OC,11.7%
21,COc1nc(OC)nc(N2CCC(C(=O)NCc3ccc(F)cc3)CC2)n1,-44.9%
